Screens from PubChem BioAssay.
RE007 growth inh = qHTS Assay for Inhibitors of the HIV-1 protein Vpr; S. pombe RE007 Vpr strain, BacTiter-Glo ATP luminescence, 24 h; Potency, µM (doses to about 92.2 µM), without a hit: at the top dose activity change, negative = less growth, actives largely listed as inhibitors; hit rate 0.21% among 360,000; active means well fitted falling curve with a large enough effect; inconclusive means small, poorly fitted or top-dose-only effect; inactive means no such curve, though single readings can be large or run the other way; further: potency means the concentration at half of the fitted maximal effect; on the % scale 0 is the no-effect control and ±100 the full control effect; nearly all actives have a fitted effect of over 50% in size
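Fission yeast RE007 carrying one integrated HIV-1 vpr copy, seeded at OD 0.01 in PMG+AL medium with 23 nL pinned compound. Grown 24 h at 30 degrees; viability read by BacTiter-Glo luminescence after 5 min.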
LmPK inh = qHTS Assay for Inhibitors of Leishmania Mexicana Pyruvate Kinase (LmPK); Potency, µM (titrated, usually from 57.5 µM), without a hit: at the top dose activity change, negative = inhibition, usual class: inhibitors; AID 1721, 2009; Q27686; purified LmPK, Kinase-Glo ATP luminescence, 1 h; hit rate 0.37% among 290,000; further: potency means the concentration at half of the fitted maximal effect; on the % scale 0 is the no-effect control and ±100 the full control effect
Target sequence (Q27686 whole entry, looked up): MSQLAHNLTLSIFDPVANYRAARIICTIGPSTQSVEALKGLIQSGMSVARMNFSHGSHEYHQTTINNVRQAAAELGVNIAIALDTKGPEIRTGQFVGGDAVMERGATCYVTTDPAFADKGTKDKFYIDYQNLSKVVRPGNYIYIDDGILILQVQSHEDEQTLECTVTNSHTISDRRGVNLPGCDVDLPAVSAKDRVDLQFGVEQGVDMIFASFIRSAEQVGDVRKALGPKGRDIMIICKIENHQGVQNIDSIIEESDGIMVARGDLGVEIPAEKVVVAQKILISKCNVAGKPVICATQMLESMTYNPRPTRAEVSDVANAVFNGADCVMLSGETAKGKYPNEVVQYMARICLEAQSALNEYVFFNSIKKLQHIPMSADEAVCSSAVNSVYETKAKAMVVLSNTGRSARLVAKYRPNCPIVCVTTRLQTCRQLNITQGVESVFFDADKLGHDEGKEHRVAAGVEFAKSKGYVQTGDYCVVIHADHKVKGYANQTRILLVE
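ATP generated from ADP (0.1 mM) and PEP (0.5 mM) by 0.1 nM LmPK over 1 h at room temperature (pH 7.2 imidazole buffer) was detected by coupled luciferase luminescence. Values were normalized to uninhibited and no-enzyme wells.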
FBPA Giardia inh = qHTS Assay for Inhibitors of Fructose-1,6-bisphosphate Aldolase from Giardia Lamblia; hit rate 0.71% among 290,000; Potency, µM (titrated, usually from 59.6 µM), for the others: at the highest dose activity, negative = inhibition, most hits filed as inhibitors; purified Giardia FBPA; AID 2451, 2010; A8B2U2; further: potency means the concentration at half of the fitted maximal effect; on the % scale 0 is the no-effect control and ±100 the full control effect; nearly all actives have a fitted effect of over 55% in size
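Giardia FBPA (40 nM reagent) was preincubated 10 min at RT with compound (up to 57.5 uM final), then substrate plus GAPDH/TPI/NAD/arsenate coupling system with diaphorase/resazurin was added; resorufin fluorescence (525/598 nm) was read after 20 min.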
Tb PYK inh = qHTS of Trypanosoma Brucei Inhibitors. hit rate 0.12% among 410,000. Potency, µM (series often up to 76.8 µM), for the others: at the highest dose activity, negative = inhibition, most hits filed as inhibitors. AID 624173, 2012. pyruvate kinase (Trypanosoma brucei), Q57TT1. TbPYK enzyme, Kinase-Glo Plus ATP luminescence, 45 min; further: potency means the concentration at half of the fitted maximal effect; on the % scale 0 is the no-effect control and ±100 the full control effect; nearly all actives have a fitted effect of over 50% in size
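Readout: single end-point luminescence (Kinase-Glo Plus, 10 min). Reaction conditions were TbPYK/substrate plus 130 uM ADP, 45 min at RT, pH 7.2 TEA buffer. No-enzyme wells served as controls, and data were normalized before concentration-response fitting.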
LmPK inh confirm = Confirmation Assay for Inhibitors of Leishmania Mexicana Pyruvate Kinase (LmPK) | Potency, µM (series often up to 57.5 µM), for inactives: at the highest dose activity change, negative = inhibition, actives largely listed as inhibitors | purified LmPK, Kinase-Glo ATP luminescence, 1 h | shares compounds with LmPK inh | hit rate 40% among 150;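 active means compounds giving a full or partial concentration-response curve, as inhibitors or activators; inconclusive means weak, top-dose-only or unclear curve responses; inactive means no response at any tested dose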
* marks the source's active call; other numbers are inactive results; ? = inconclusive; · = no result given; [ ] = dose if it differs, or a comment. Only some compounds are listed: those with a hit (about 0.95% of all), similar ones and a draw of the others. Unless noted, the call rests on the fitted dose curve; in most records, active means well fitted curve in the direction sought with a large enough effect; inconclusive means small, poorly fitted or top-dose-only effect, or another doubt; inactive means no such curve, though single readings can be large; an effect the other way counts as inactive or inconclusive.

SMILES | RE007 growth inh | LmPK inh | FBPA Giardia inh | Tb PYK inh | LmPK inh confirm
Cc1ccc(C(=O)NNC(=O)CSc2nnc(-c3ccncc3)n2-c2ccc(C)cc2)cc1 | · | -23% | 1% | · | 3%
CCOc1ccc(N2C(=O)CC(N3CCN(c4ccccc4OC)CC3)C2=O)cc1 (stereo unspecified) | 28µM* | 3% | -2% | -3% | ·
COc1cc(/C=C2\CC/C(=C\c3cc(OC)c(OC)c(OC)c3)C2=O)cc(OC)c1OC | 4% | 1% | -2% | 2% | ·
Cc1ncoc1C(=O)Nc1nccs1 | -2% | -7% | -7% | 1% | ·
CCCOc1ccc(N2C(=O)CC(N3CCN(c4ccccc4OC)CC3)C2=O)cc1 (stereo unspecified) | ? | 1% | -2% | -4% | ·
CC(C)C(NC(=O)c1ccc2c(c1)OCO2)C(=O)N/N=C\c1ccco1 (stereo unspecified) | -2% | -1% | 3% | -4% | 8%
Cc1ccc(C)c(/C(O)=C2/C(=O)C(=O)N(CCN3CCOCC3)C2c2ccco2)c1 (stereo unspecified) | -4% | 2% | -13% | 4% | 10%
Cn1c(-c2ccc(Br)cc2)cnc1NCc1cccnc1 | -4% | -3% | · | 5% | 4%
Cc1ccc(S(=O)(=O)N(C)C)cc1NC(=S)N(CCC#N)Cc1cccnc1 | -7% | 2% | 0% | 1% | ·
CN(C)/C=C/C(=O)c1ccc(OCCN(C)c2ccccn2)cc1 | · | 4% | -3% | 2% | ·
COc1ccc(N2C(=O)NC(=O)/C(=C\c3ccc([N+](=O)[O-])s3)C2=O)cc1 | -27% | -7% | ? | ? | ·
Cn1c(COc2ccccc2)nnc1SCCSc1nnc(COc2ccccc2)n1C | -14% | 2% | 3% | -6% | ·
CCOC(=O)C(C(C)=O)c1c(Br)c(O)c(O)c2c(C(=O)c3ccc(C)cc3)coc12 (stereo unspecified) | -7% | 5.6µM* | ? | -18% | -7%
NCCNCCN | · | · | 18µM* | ? | ·
Cc1cc(O)c(-c2cc(O)c(C)cc2O)cc1O | 0% | 0.71µM* | 16µM* | ? | ?
CN(C(=S)Nc1ccccc1)c1ccccc1 | 10% | 3% | 6% | -6% | ·
Cc1ccc(S(=O)(=O)N[C@H]2COC(=O)CC=C[C@@H](C)[C@H]3C=C[C@H](O)[C@@H](COC(=O)CC=C[C@H]2C)O3)cc1 | · | · | 3%[12.9 µM] | · | ·
CCOC(=O)CCCCC1=CC2=CC(=O)C(C)(O)C(=O)C2=CO1 (stereo unspecified) | · | · | -12%[12.9 µM] | · | ·
Cc1ccnc(N2C(=O)c3ccccc3C2=O)c1 | 2% | -6% | 2% | -1% | -14%
O=C(NNC(=S)NC(=O)c1ccccc1[N+](=O)[O-])c1ccccc1 | 16% | 5% | 0% | -5% | ·
CN(Cc1ccncc1)C1CC(=O)N(c2ccc(Cl)cc2)C1=O (stereo unspecified) | 50µM* | 2% | 7% | 2% | ·
c1ccc(C2=NNC(=NC3CC3)SC2)cc1 | ? | 4.5µM* | -24% | ? | 15µM*
O=C(Cc1cnn(-c2ccccc2)c1)c1ccc(O)c(O)c1O | 19% | 5% | 3.5µM* | -13% | ·
Cc1ccc(-c2cc3c(nn2)-c2ccccc2C3=O)cc1 | -18% | 7.1µM* | -8% | ? | 10µM*
C/C(CCN1CCCc2nc(C)c(C)cc21)=N\O[C@@H](C)c1cn([C@@H]2COC[C@@H]2O)nn1 | · | · | 1%[12.9 µM] | · | ·
SMILES | RE007 growth inh | LmPK inh | FBPA Giardia inh | Tb PYK inh | LmPK inh confirm
Cc1cc(C=C2C(=O)c3ccccc3C2=O)c(C)n1C | 11% | -15% | -15% | -7% | ·
CC(=O)c1cc(C#N)c(Oc2ccc(F)cc2)nc1C | -13% | 4% | 4% | -3% | 4%
Cn1cc(CN(Cc2ccccc2)C[C@@H]2CCC(=O)N2)c(-c2ccccc2F)n1 | -2% | -1% | -4% | -2% | 6%
Fc1ccc(-c2nc3n(n2)Cc2ccccc2-3)cc1 | ? | 3.5µM* | -21% | -11% | ?
C=CCNC(=O)c1ccc2c3n(nc2c1)-c1ccccc1CO3 | ? | 14µM* | 0% | ? | ·
COC(=O)C1=C(C)NC2=C(C(=O)C(C(=O)OC)C(c3ccc(OC)cc3)C2)C1c1ccccn1 (stereo unspecified) | -8% | 2% | 5% | 7% | 13%
C[C@@H](CO)[C@H](/C=C/c1ccccc1)CCO[Si](c1ccccc1)(c1ccccc1)C(C)(C)C | · | · | 0% | · | ·
Cc1nc2cnc(OCc3ccccc3)nc2n(CCc2ccccc2)c1=O | · | · | 3% | · | ·
COC(=O)c1cccc2c1-c1ccccc1/C2=N\NC(N)=O | 1% | 1% | 10% | -1% | ·
CCN(Cc1ccncc1)Cc1cn(C)nc1-c1ccc(Oc2ccccc2)cc1 | 1% | 2% | -5% | 4% | -2%
COc1cccc(C(=O)N2CCN(Cc3ccc4c(c3)OCO4)CC2)c1OC | 1% | -6% | -18% | -15% | ·
CCOC(=O)c1nnn(-c2nonc2N)c1-c1ccc(C)cc1 | 0% | 7% | -8% | -1% | 5%
COc1ccc(SN=C2C(C)=CC(=O)C=C2C)cc1 | -5% | 2% | 4% | 1% | ·
FC(F)(F)c1ccccc1-c1ccc2ncnc(N3CCOCC3)c2c1 | · | · | -1% | · | ·
Cc1cccc(C(=O)NC2CCN(C(=S)NCc3ccco3)CC2)c1 | -4% | -8% | 5% | -4% | -1%
CN(Cc1cn(C)nc1-c1cccc(Cl)c1)C1CCOCC1 | -5% | 2% | -3% | 2% | ·
COc1ccc(/C=N/Nc2ncccc2[N+](=O)[O-])c(OC)c1 | -9% | 25µM* | -17% | ? | ·
O=C(Nc1cccc2c(=O)cc(-c3nn[nH]n3)oc12)c1ccc(OCCCCc2ccccc2)cc1 | · | · | · | 0% | ·
Cc1ccc(C)c(N2CCN(C(=O)c3cc(S(=O)(=O)N4CCC(C)CC4)cn3C)CC2)c1 | · | · | · | 0% | ·
Cc1cc(=O)[nH]c(N/N=C/c2ccccn2)n1 | -6% | -15% | ? | 7% | ·
Cc1oc(-c2ccc(Cl)cc2)nc1CSc1nc2ncccc2[nH]1 | · | · | · | 4% | ·
COC1(C#CC2C=CC(OC(C)=O)C(COC(C)=O)O2)CCCCC1 (stereo unspecified) | · | · | 0%[12.9 µM] | · | ·
c1ccc2nc(-c3nc4ccccc4[nH]3)ccc2c1 | ? | 4.5µM* | -17% | ? | 9.2µM*
COc1ccc(OC)c(NC(=O)CCn2cccn2)c1 | · | · | · | -9% | ·
